# Data published in PubChem BioAssay AID686928 (Broad Institute, 2013).
# Measured potencies and affinities stand elsewhere. The source made the active and inactive calls. How the calls were made is not given here.
# Test: HeLa cell cytotoxicity, dose response, cytotoxicity control, 24 h, plate reader, dry powder (AID 686928)
# Conditions: series mostly up to 80 µM
row,SMILES,outcome
1,O=C(Nc1nnc(-c2ccc3c(c2)OCCO3)o1)C1CC1,inactive
2,CC(C)(C)OC(=O)N1CCC(C(=O)Nc2nnc(-c3ccc4c(c3)OCCO4)o2)CC1,inactive
3,COc1ccc(S(=O)(=O)Nc2nnc(-c3ccc4c(c3)OCCO4)o2)cc1,inactive
4,NC(=O)c1ccccc1Nc1cccc(Cl)c1,inactive
5,O=C(O)c1ccccc1Nc1cccc(Cl)c1,inactive
6,Cc1ccc2cc3c(NC(=O)c4cc5ccccc5o4)nn(C)c3nc2c1,inactive
7,O=C1C(=O)N(Cc2ccccc2Cl)c2ccccc21,inactive
8,CCn1nnnc1/N=C/c1ccc(N2CCCCC2)cc1,inactive
9,Cn1nc(NC(=O)c2ccco2)c2cc3ccccc3nc21,inactive
10,O=C(Cc1ccc(-c2ccccc2)cc1)NC1COC1,inactive
11,O=c1nc(-c2ccccc2)n(-c2cccc(Cl)c2)c2ccccc12,inactive
12,O=C(Nc1nnc(-c2cccnc2)o1)C1CCCCC1,inactive
13,O=C(Cc1ccc(-c2ccccc2)cc1)N[C@@H]1CCOC1 (racemic),inactive
14,O=S(=O)(Nc1nnc(-c2ccc3c(c2)OCCO3)o1)c1ccc(Cl)cc1,inactive
15,CCc1ccc2cc3c(NC(=O)c4ccco4)nn(C)c3nc2c1,inactive
16,NC(=O)c1ccccc1Nc1ccccc1,inactive
17,COc1ccc(-c2nnc(NC(=O)C3CCCCC3)o2)cc1,inactive
18,O=c1ncn(-c2cccc(Cl)c2)c2ccc(Cl)cc12,inactive
19,O=C(Nc1nnc(-c2ccc3c(c2)OCCO3)o1)C1CCC1,inactive

row,SMILES,outcome
1,COc1ccc2cc3c(NC(=O)c4ccco4)nn(C)c3nc2c1,inactive
2,COc1cccc(-n2cnc(=O)c3ccccc32)c1,inactive
3,Cc1ccc2cc3c(NC(=O)c4cccs4)nn(C)c3nc2c1,inactive
4,CCOC(=O)c1ccccc1Nc1cccc(Cl)c1,inactive
5,O=C(Nc1nnc(-c2ccccc2Cl)o1)C1CCCCC1,inactive
6,CN1CCC(C(=O)Nc2nnc(-c3ccc4c(c3)OCCO4)o2)CC1,inactive
7,C(=N\c1nnc(-c2ccc3c(c2)OCCO3)o1)/c1ccccc1,inactive
8,Cn1nc(NC(=O)c2ccco2)c2cccnc21,inactive
9,O=C(Cc1ccc(-c2ccccc2)cc1)NC1CCC1,inactive
10,Cc1ccc2c(=O)ncn(-c3cccc(Cl)c3)c2c1,inactive
11,Cc1ccc2cc3c(NC(=O)c4ccccn4)nn(C)c3nc2c1,inactive
12,Cn1ccc(NC(=O)c2ccco2)n1,inactive
13,CCc1nc(=O)c2ccccc2n1-c1cccc(Cl)c1,inactive
14,Cc1ccc2cc3c(NC(=O)c4ccc(C)o4)nn(C)c3nc2c1,inactive
15,O=c1ncn(-c2ccc(F)c(Cl)c2)c2ccccc12,inactive
16,O=C(Nc1nnc(-c2ccc3c(c2)OCCO3)o1)C1CCCC1,inactive
17,O=c1ncn(-c2cccc(Cl)c2)c2ccccc12,inactive
18,Cc1cccc(-n2cnc(=O)c3ccccc32)c1,inactive
19,O=C(Nc1nnc(-c2ccc3c(c2)CCCC3)o1)C1CCC1,inactive
